Here are results for 34 compounds from PubChem BioAssay (Tox21).

Structures are written as SMILES. Inconclusive results are not listed. Activity calls are given as the source filed them. Unless noted, calls follow the shape of the dose curve; as a rule, active = well fitted curve in the direction sought with a large enough effect in the repeat runs; inconclusive = weak or mixed curves; inactive = no such curve, though single readings can be large; an effect the other way counts as inactive or inconclusive.

Test [1] deals with Luciferin 4-monooxygenase (Photinus pyralis) (UniProt P08659). The experiment in a line: qHTS assay to identify small molecule inhibitors of firefly luciferase (AID 1224835). Also: nearly all actives have a fitted effect of over 25% in size. Also: potency is read from the fitted curve at half-maximal effect. The method in brief:
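Inhibition of purified Photinus luciferase is measured by luminescence. Substrate levels (D-luciferin, ATP) sit at their KM values. Each compound is tested in a concentration series.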

Test [2] can be described thus: qHTS assay to identify small molecule agonists of the constitutive androstane receptor (CAR) signaling pathway - cell viability counter screen (AID 1224836). Also: nearly all actives have a fitted effect of over 45% in size. Also: potency is read from the fitted curve at half-maximal effect. The method in brief: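 Cells were seeded and incubated 4 hrs. Compounds were added across 15 concentrations together with PK11195 at 0.75 uM final. Plates were incubated 23 hrs at 37 C. CellTiter-Fluor was added and fluorescence measured.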
In general terms: In qHTS, concentration-response curves come from the screen itself.

The nature of test [3]: qHTS assay to identify small molecule antagonists of the constitutive androstane receptor (CAR) signaling pathway - cell viability counter screen (AID 1224837). Also: series mostly up to about 92 µM; nearly all actives have a fitted effect of over 45% in size. In short, it runs like this: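 To flag cytotoxic false antagonists, HepG2 hCAR/CYP2B6-2.2kb cells were treated 23 hr with 15-concentration compound series and 50 nM CITCO at 37 C/5% CO2; CellTiter-Fluor fluorescence was the measured end point.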

Test [4] deals with Nuclear receptor subfamily 1 group I member 3 (Homo sapiens) (UniProt Q14994). The experiment in a line: qHTS assay to identify small molecule agonists of the constitutive androstane receptor (CAR) signaling pathway (AID 1224839). Also: nearly all actives have a fitted effect of over 15% in size. Also: potency is read from the fitted curve at half-maximal effect. In short, it runs like this:
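Cells were plated and incubated 4 hrs, then dosed with compounds at 15 concentrations. PK11195 was added to 0.75 uM final. After 24 hrs at 37 C, luciferase luminescence was measured.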

Test [5] is described as follows: qHTS assay to identify small molecule antagonists of the estrogen related receptor signaling pathway with the pleiotropic PPARgamma coactivator (PGC) from Tox21 10K library - cell viability counter screen (AID 1224840; active = well fitted cell-killing curve with a large enough effect in the repeat runs, not every such curve was filed as active; also: nearly all actives have a fitted effect of over 40% in size; also: potency is read from the fitted curve at half-maximal effect). In short, it runs like this:
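Seeded PGC/ERR cells (2,000/well, 6 h, 37 C/5% CO2) get compound by pin tool; 17.5 h incubation at 37 C; CellTiter-Fluor added, 30 min, fluorescence measured.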

Test [6] can be described thus: qHTS assay to identify small molecule antagonists of the estrogen related receptor signaling pathway with the pleiotropic PPARgamma coactivator (PGC) from Tox21 10K library (AID 1224841; call rule not given here; also: actives are mostly falling curves and most rising ones were filed inactive; nearly all actives have a fitted effect of over 50% in size; also: potency is read from the fitted curve at half-maximal effect). The method in brief: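 Test chemicals dissolved in DMSO were applied to pre-incubated (6 h) PGC/ERR cells at 2,000 cells/well for an 18 h, 37 C treatment; reporter luminescence was then read using One-Glo.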

The nature of test [7]: qHTS assay to identify small molecule agonists of the hypoxia (HIF-1) signaling pathway - cell viability counter screen (AID 1224844; calls by dose curve; also: nearly all actives have a fitted effect of over 50% in size; also: potency is read from the fitted curve at half-maximal effect). In short, it runs like this: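 HRE-bla ME-180; 0.5% dFBS; cpd 17 h, 37C, 5% CO2; CellTiter-Glo lum., 30 min RT, post-FRET read, same wells.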
Test [8] is described as follows: qHTS assay to identify small molecule agonists of the estrogen related receptor signaling pathway with the pleiotropic PPARgamma coactivator (PGC) from Tox21 10K library (AID 1224842). Also: nearly all actives have a fitted effect of over 15% in size. The method in brief:
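Luminescence from One-Glo (30 min, room temperature) measured after PGC/ERR cells had 18 h at 37 C with pinned compound (23 nL in DMSO). Cells had been seeded at 2,000 per well and pre-incubated 6 h.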

Test [9] concerns the target Thyrotropin receptor (Homo sapiens) (UniProt P16473). Briefly: qHTS assay to identify small molecule agonists of the thyroid stimulating hormone receptor (TSHR) signaling pathway (AID 1224843; calls by dose curve; also: nearly all actives have a fitted effect of over 45% in size; also: potency is read from the fitted curve at half-maximal effect). In short, it runs like this:
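Agonist activity read as cAMP rise via d2/cryptate HTRF competition, 1 h room-temperature detection, in HEK293 cells expressing TSHR. Fifteen-point titrations, each run in triplicate, with a 30 min room-temperature incubation beforehand.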

Test [10] has as its target Nuclear receptor subfamily 1 group I member 3 (Homo sapiens) (UniProt Q14994). Briefly: qHTS assay to identify small molecule antagonists of the constitutive androstane receptor (CAR) signaling pathway (AID 1224838).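 Also: HepG2 cells stably expressing hCAR with CYP2B6 luciferase reporter stimulated by CITCO; nearly all actives have a fitted effect of over 40% in size.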 Also: potency is read from the fitted curve at half-maximal effect. In short, it runs like this:
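Human hepatoma HepG2 cells expressing hCAR and a CYP2B6 promoter (2.2 kb) luciferase construct; compound titration (15 points) with 50 nM CITCO final, 24 h at 37 C/5% CO2; luminescence via ONE-Glo after 30 min at room temperature.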

Sequence of Thyrotropin receptor (Homo sapiens) (P16473 whole entry, looked up): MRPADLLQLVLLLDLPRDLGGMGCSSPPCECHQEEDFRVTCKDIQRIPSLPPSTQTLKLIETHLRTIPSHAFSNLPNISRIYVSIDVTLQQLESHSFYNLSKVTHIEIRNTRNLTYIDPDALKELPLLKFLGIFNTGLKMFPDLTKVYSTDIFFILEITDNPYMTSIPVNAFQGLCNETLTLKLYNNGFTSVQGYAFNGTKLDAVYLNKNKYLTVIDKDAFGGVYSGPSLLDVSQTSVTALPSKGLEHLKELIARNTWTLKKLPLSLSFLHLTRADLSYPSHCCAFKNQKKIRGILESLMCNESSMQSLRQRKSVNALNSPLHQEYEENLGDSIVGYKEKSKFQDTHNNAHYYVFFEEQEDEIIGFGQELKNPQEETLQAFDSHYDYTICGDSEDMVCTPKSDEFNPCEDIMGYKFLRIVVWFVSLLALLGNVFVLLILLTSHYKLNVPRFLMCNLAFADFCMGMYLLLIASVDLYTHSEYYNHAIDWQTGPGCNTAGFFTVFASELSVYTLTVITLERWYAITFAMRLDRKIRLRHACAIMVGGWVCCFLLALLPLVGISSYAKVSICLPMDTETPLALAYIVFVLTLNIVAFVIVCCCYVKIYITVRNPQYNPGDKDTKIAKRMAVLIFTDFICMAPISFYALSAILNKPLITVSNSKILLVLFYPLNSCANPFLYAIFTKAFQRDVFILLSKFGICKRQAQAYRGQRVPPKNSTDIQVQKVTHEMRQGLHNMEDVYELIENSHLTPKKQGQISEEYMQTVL
Sequence of Luciferin 4-monooxygenase (Photinus pyralis) (P08659 whole entry, looked up): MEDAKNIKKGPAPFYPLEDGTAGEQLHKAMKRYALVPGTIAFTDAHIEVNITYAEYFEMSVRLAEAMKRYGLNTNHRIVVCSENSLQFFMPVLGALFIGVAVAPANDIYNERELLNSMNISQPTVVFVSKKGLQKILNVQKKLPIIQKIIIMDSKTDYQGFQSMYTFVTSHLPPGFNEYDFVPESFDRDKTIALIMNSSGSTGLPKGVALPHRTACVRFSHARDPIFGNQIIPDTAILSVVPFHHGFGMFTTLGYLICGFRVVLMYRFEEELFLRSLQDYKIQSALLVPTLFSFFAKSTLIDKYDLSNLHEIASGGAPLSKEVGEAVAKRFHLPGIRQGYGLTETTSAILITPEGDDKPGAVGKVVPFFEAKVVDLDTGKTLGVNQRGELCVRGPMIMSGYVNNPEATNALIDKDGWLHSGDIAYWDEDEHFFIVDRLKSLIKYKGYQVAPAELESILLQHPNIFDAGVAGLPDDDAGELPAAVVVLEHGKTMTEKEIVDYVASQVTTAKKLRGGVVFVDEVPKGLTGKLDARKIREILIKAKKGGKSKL
Sequence of Nuclear receptor subfamily 1 group I member 3 (Homo sapiens) (Q14994 whole entry, looked up): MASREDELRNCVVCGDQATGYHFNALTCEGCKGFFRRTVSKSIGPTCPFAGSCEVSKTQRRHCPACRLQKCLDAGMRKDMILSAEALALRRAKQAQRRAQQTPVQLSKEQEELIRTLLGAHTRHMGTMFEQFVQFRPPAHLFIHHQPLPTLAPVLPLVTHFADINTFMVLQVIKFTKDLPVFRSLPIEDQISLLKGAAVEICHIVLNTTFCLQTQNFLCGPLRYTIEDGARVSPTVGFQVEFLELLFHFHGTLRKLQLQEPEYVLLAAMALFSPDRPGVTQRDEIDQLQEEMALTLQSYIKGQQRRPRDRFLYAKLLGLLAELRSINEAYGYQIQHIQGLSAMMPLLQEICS

Regarding `C=CC(=O)NCNC(=O)C=C`, the Potency entry in test [1], in test [2], in test [3], in test [4], in test [5] and in [6] was “inactive” each time. For the same compound, in test [7], the Potency entry is “inactive”.
As to `O=C(C(Cl)(Cl)Cl)C(Cl)(Cl)Cl`, the Potency result in test [1], in test [2], in test [3], in [5] and in [7] was “inactive” in each case.
For `C=CC(C)=O`, the Potency entry in test [1], in [2], in test [3], in test [5], in test [6] and in [8] was “inactive” in each case. Moreover, the Potency entry in test [9] and in test [7] was “inactive” in each case.
As to `C[N+](C)(C)CCCl`, the Potency entry in test [1], in test [2], in [3], in test [5], in [6] and in [8] was “inactive” throughout. For the same compound, the Potency entry in test [9] and in test [7] was “inactive” in each case.
Consider `COc1cc(Cl)c(OC)cc1Cl`, for which the Potency entry in test [1], in test [2], in test [3], in test [5], in test [6] and in [8] was “inactive” in each case. Also, in [7], the Potency entry is “inactive”.
As to `CCCCN=C=O`, the Potency result in test [1], in test [2], in [3], in [5], in [6] and in [8] was “inactive” in each case. For the same compound, the Potency entry in [9] and in [7] was “inactive” throughout.
Regarding `Nc1nc(=S)[nH][nH]1`, the Potency result in [1], in test [2], in [3], in [5], in test [6] and in [8] was “inactive” in each case. Besides, in [7], the Potency entry was “inactive”.
Regarding `O=C(CBr)c1ccccc1`, the Potency entry in test [1], in test [2], in test [3], in [10], in test [5] and in test [7] was “inactive” in each case.
As to `O=C(NC(=O)c1c(F)cccc1F)Nc1ccc(OC(F)(F)C(F)OC(F)(F)F)c(Cl)c1` (stereo not given), the Potency entry in test [1], in test [2], in test [3], in test [8] and in [7] was “inactive” each time.
On to `OC(c1ccc(Cl)cc1)(c1ccc(Cl)cc1)c1cccnc1`, for which the Potency result in test [1], in [2], in test [3], in test [10] and in [8] was “inactive” throughout.
Turning to `CCCCCCC#N`, the Potency result in [1], in test [2], in [3], in test [5], in test [9] and in test [7] was “inactive” throughout.
As for `O=Cc1ccc(Cl)cc1Cl`, the Potency entry in test [1], in [2], in test [3], in test [5], in [8] and in test [7] was “inactive” throughout.
Regarding `COP(=O)(OC)O/C(=C/Cl)c1cc(Cl)c(Cl)cc1Cl`, the Potency result in test [1], in test [2], in test [3], in test [8] and in test [7] was “inactive” each time. Further, the Potency in test [6] is 8.13 µM (active).
In the case of `CC(Cl)C(C)Cl` (stereo not given), the Potency result in test [1], in test [2], in test [3], in [5], in test [8] and in [7] was “inactive” each time.
`O=C(OC1CCCCC1)c1ccccc1C(=O)OC1CCCCC1`: the Potency result in [1], in test [2], in test [3], in test [10], in test [5] and in [7] was “inactive” throughout.
Consider `C#CCOC(C(=O)OCCN(C)C)(c1ccccc1)c1ccccc1`, for which the Potency entry in test [1], in test [2], in test [3], in test [10], in test [5] and in [7] was “inactive” each time.
As for `CC1CC(CC2CCC(N)C(C)C2)CCC1N` (stereo not given), the Potency entry in test [1], in [2], in [3], in test [4] and in test [7] was “inactive” throughout.
As to `CC(C)O.CC(C)O.OCCN(CCO)CCO.OCCN(CCO)CCO.[Ti]`, the Potency result in [1], in test [2], in [3], in test [10], in test [5] and in [9] was “inactive” throughout. Moreover, the Potency result in test [7] is “inactive”.
With `CCOS(C)(=O)=O`, the Potency entry in test [1], in [2], in test [3], in test [5], in [9] and in [7] was “inactive” each time.
Turning to `CCCN(CCC)c1c([N+](=O)[O-])cc(S(C)(=O)=O)cc1[N+](=O)[O-]`, the Potency entry in [1], in [2], in test [3], in [5], in test [8] and in test [7] was “inactive” throughout.
Take `O=C(N[C@H](c1ccccc1)[C@@H]1CN2CCC1CC2)c1c(Cl)ccc(C(F)(F)F)c1Cl`: the Potency result in [1], in [4], in [8] and in [7] was “inactive” in each case. In addition, the Potency in test [2] was 98.4 µM (active); in [10], 13.9 µM (active); in test [6], 31.1 µM (active).
In the case of `CC(=O)[C@H]1CC[C@H]2[C@@H]3CC[C@H]4C[C@](C)(O)CC[C@]4(C)[C@H]3CC[C@]12C`, the Potency result in [1], in test [2], in test [10], in [4], in test [5] and in test [6] was “inactive” throughout. For the same compound, the Potency entry in test [8] and in [7] was “inactive” in each case.
Turning to `N#CCC#N`, the Potency result in test [1], in test [4] and in test [7] was “inactive” throughout. In addition, the Potency in test [2] was 48.6 µM (active); in [10], 61.1 µM (active).
Regarding `CCCCC(CC)COP(=O)(Oc1ccccc1)Oc1ccccc1` (stereo not given), the Potency result in test [1], in test [2], in test [10], in [5] and in test [7] was “inactive” throughout. Besides, the Potency in test [4] and in [9] was 27.3 µM (active) in each case.
Consider `CN1C[C@H](CNC(=O)OCc2ccccc2)C[C@@H]2c3cccc4c3c(cn4C)C[C@H]21`, for which the Potency entry in test [1], in test [2], in test [10], in test [4], in [5] and in [9] was “inactive” throughout. Besides, in [7], the Potency entry is “inactive”.
As to `ClC=C(Cl)Cl`, the Potency entry in [1], in test [2], in test [10], in [4], in test [6] and in test [8] was “inactive” each time. The Potency result in test [7] is “inactive”.
`S=C=NCc1ccccc1`: the Potency entry in test [1], in test [2], in test [4], in [5], in test [6] and in test [8] was “inactive” each time. For the same compound, the Potency entry in test [7] is “inactive”.
Consider `O=C(NCc1cccnc1)Nc1ccc([N+](=O)[O-])cc1`, for which the Potency entry in test [1], in test [2], in [10], in [9] and in test [7] was “inactive” throughout.
Regarding `NC(=O)CI`, the Potency was 80.4 µM (active) in test [1] and 35 µM (active) in [7]. In addition, the Potency entry in test [2], in test [4], in test [5], in test [8] and in test [9] was “inactive” each time.
Take `CCC(C)(NC(=O)c1cc(Cl)c(C)c(Cl)c1)C(=O)CCl` (stereo not given): the Potency result in [1], in [4] and in test [8] was “inactive” throughout. The Potency in test [2] was 61.5 µM (active); in [10], 48.9 µM (active); in [5], 24.5 µM (active); in [6], 3.88 µM (active); in [9], 43.5 µM (active); in [7] it was 34.9 µM (active).
As to `O=C=Nc1ccc(Cl)cc1`, the values for the Potency in test [1] and in test [4] were 5.64 µM (active) and 6.86 µM (active), respectively. Also, the Potency entry in test [2], in test [10] and in [5] was “inactive” each time.
As to `Clc1cc(C(Cl)(Cl)Cl)cnc1Cl`, the Potency entry in test [1], in test [5], in test [6], in test [8], in test [9] and in test [7] was “inactive” in each case. Further, the Potency in test [2] is 43.3 µM (active).
As to `Cc1c(F)c(F)c(COC(=O)C2C(/C=C(\Cl)C(F)(F)F)C2(C)C)c(F)c1F` (stereo not given), the Potency entry in [1], in [2] and in [5] was “inactive” in each case.
Take `Nc1ccc(N=Nc2ccc(-c3ccc(N=Nc4c(S(=O)(=O)O)cc5cc(S(=O)(=O)O)c(N=Nc6ccccc6)c(O)c5c4N)cc3)cc2)c(N)c1`: the Potency in [1] is 20.4 µM (active); in test [5], 35.1 µM (active). For the same compound, the Potency result in [2], in test [10] and in test [7] was “inactive” in each case.
